# From PubChem BioAssay (NCATS)
# Unmarked numbers belong to inactive results. Results filed as inconclusive are left out. Where a call stands in place of a potency, no number is given. The source made the active and inactive calls. Calls follow the shape of the dose curve; as a rule, active = well fitted curve in the direction sought with a large enough effect; inconclusive = small, poorly fitted or top-dose-only effect, or another doubt; inactive = no such curve, though single readings can be large; an effect the other way counts as inactive or inconclusive.
# Experiments:
# [1] = test system: Zika virus NS2B-NS3 protease (linked construct); experiment: Primary screen NINDS Rhodamine qHTS for Zika virus inhibitors (AID 1347160); also: nearly all actives have a fitted effect of over 55% in size; also: potency is read from the fitted curve at half-maximal effect
# In short: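 Rhodamine110-peptide cleavage (1.5 µM substrate) by 25 nM linked NS2B-NS3 enzyme at pH 8.0 (Tris, Tween 20), after 15 min RT preincubation with compounds; 15-min fluorescence change normalized to controls and Hill-fitted.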
# [2] = OV-KATE Cancer Cell Toxicity qHTS against the NCATS CANVASS Library (AID 1347345); also: potency is read from the fitted curve at half-maximal effect
# In short: (§1)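 Following a 4 h pre-incubation of 1000 seeded cells, compounds were pinned in an 11-pnt dilution series and left for 72 h; viability then came from CellTiter-Glo.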
# [3] = HPAF-II Cancer Cell Toxicity qHTS against the NCATS CANVASS Library (AID 1347346); also: nearly all actives have a fitted effect of over 55% in size; also: potency is read from the fitted curve at half-maximal effect
# In short: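 Cytotoxicity read-out was CellTiter-Glo luminescence after 72 h at 37 degrees C exposure of HPAF-II cells (1000/well) to compounds in an 11-point titration.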
# [4] = UWB1.289 Cancer Cell Toxicity qHTS against the NCATS CANVASS Library (AID 1347347); also: nearly all actives have a fitted effect of over 60% in size; also: potency is read from the fitted curve at half-maximal effect
# In short: as §1
# [5] = OV-SAHO Cancer Cell Toxicity qHTS against the NCATS CANVASS Library (AID 1347348); also: nearly all actives have a fitted effect of over 55% in size; also: potency is read from the fitted curve at half-maximal effect
# In short: as §1
# [6] = U-118MG Cancer Cell Toxicity qHTS against the NCATS CANVASS Library (AID 1347351); also: potency is read from the fitted curve at half-maximal effect
# In short: as §1
# [7] = COV-362 Cancer Cell Toxicity qHTS against the NCATS CANVASS Library (AID 1347352); also: potency is read from the fitted curve at half-maximal effect
# In short: (§2)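 Toxicity was measured as CellTiter-Glo luminescence after 72 h exposure to an 11-point compound series. Compound was added to 1000 cells/well 4 h after seeding.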
# [8] = A2780 Cisplatin Sensitive Ovarian Cancer Cell Toxicity qHTS against the NCATS CANVASS Library (AID 1347353); also: nearly all actives have a fitted effect of over 60% in size; also: potency is read from the fitted curve at half-maximal effect
# In short: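 Cisplatin-sensitive A2780 ovarian cells (750/well) received compound in 11 concentrations, and were incubated 72 h at 37 °C. ATP content was measured by ATPLite luminescence; bortezomib served as control.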
# [9] = UWB1.289-WTBRCA1 Cancer Cell Toxicity qHTS against the NCATS CANVASS Library (AID 1347354); also: potency is read from the fitted curve at half-maximal effect
# In short: as §2
# [10] = HPAF-II 24hr Apoptosis Induction qHTS against the NCATS CANVASS Library (AID 1347356)
# In short: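 Caspase-Glo 3/7 luminescence, read after 15 min room-temperature development, measures apoptosis in HPAF-II cells treated 24 h at 37 degrees C with an 11-point concentration series; 500 cells/well; doxorubicin control.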
# [11] = HEK293 24hr Apoptosis Induction qHTS against the NCATS CANVASS Library (AID 1347359); also: potency is read from the fitted curve at half-maximal effect
# In short: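 HEK293 cells (500/well, DMEM + 10% FBS) were exposed to compounds in an 11-point series for 24 hours at 37 degrees C, then caspase-3/7 activity was read by Caspase-Glo DEVD luciferase luminescence after 15 min.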
# [12] = HEK293 12hr Apoptosis Induction qHTS against the NCATS CANVASS Library (AID 1347361); also: potency is read from the fitted curve at half-maximal effect
# In short: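 Luminescent caspase-3/7 signal, proportional to enzyme activity, was recorded from HEK293 cultures in DMEM + 10% FBS treated for 12 hours with titrated natural products (11 points). Doxorubicin (0.1nM - 4uM) served as control.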
# [13] = test system: NAD(P)H diaphorase (Clostridium kluyveri); experiment: Diaphorse counterscreen qHTS: Assay Interference Panel against the NCATS CANVASS Library (AID 1347362)
# In short: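 Clostridium kluyveri diaphorase in PBS with 0.01% Tween-20 was preincubated 15 min at room temperature in the dark with compounds (11-point series). Resorufin fluorescence (ex 525/20, em 598/25) was read 5 min after adding resazurin/NADH.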
# [14] = qHTS for ATAD5 Agonist screened against the NCATS CANVASS Library (AID 1347367);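 also: luciferase reporter driven by ATAD5 which rises upon DNA damage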
# In short: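 Genotoxicity was scored as increased ATAD5-luciferase luminescence in HEK293T after 16hr of exposure, with cell viability measured by fluorescence beforehand in the same well.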
# [15] = MCF7 Cancer Cell Toxicity qHTS against the NCATS CANVASS Library (AID 1347369); also: potency is read from the fitted curve at half-maximal effect
# In short: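 This 72 hr qHTS scored MCF7 viability by CellTiterGlo luminescence, with 500 cells/well; bortezomib titration ran as control.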
# [16] = J3T Cancer Cell Toxicity qHTS against the NCATS CANVASS Library (AID 1347371); also: potency is read from the fitted curve at half-maximal effect
# In short: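 Cytotoxicity read as CellTiterGlo ATP luminescence after 72 h incubation (37C, 5% CO2) of J3T canine glioma cells (500/well) with an 11-point compound series.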
# [17] = qHTS for Hypoxia signaling pathway (HIF-1) agonists against the NCATS CANVASS Library (AID 1347375); also: potency is read from the fitted curve at half-maximal effect
# In short: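 Beta-lactamase reporter under HRE control in ME-180 cells; compounds (11-point qHTS series) added after 5 hrs plating, then 17 hrs at 37C. FRET substrate read after 2 hr; same-well CellTiter-Glo luminescence gave viability and normalization.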
# [18] = qHTS for Inflammasome Signaling Inhibitors: IL-1-beta AlphaLISA screen against the NCATS CANVASS Library (AID 1347379);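 also: human THP-1 cells primed with LPS then triggered with ATP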
# In short: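 Secreted IL-1B from human THP-1 cells quantified by AlphaLISA 16 hr after compound addition (final up to 57.5 uM). A 1 hr compound pretreatment preceded inflammasome activation with 250 ng/mL LPS plus 1.25 mM ATP (final).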
# [19] = Vero-766 cells viability qHTS against the NCATS CANVASS Library: Counterscreen for Zika virus inhibition assay (AID 1347394); also: nearly all actives have a fitted effect of over 60% in size; also: potency is read from the fitted curve at half-maximal effect
# In short: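 Counterscreen for toxicity: Vero 766 cells exposed 72 h to an 11-point compound series, viability by CellTiter-Glo.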
# [20] = qHTS for inhibitors of Wild type Zika virus screened against the NCATS CANVASS Library (AID 1347396); also: potency is read from the fitted curve at half-maximal effect
# In short: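 Luminescent CellTiter Glo read-out of virus-induced cytotoxicity, 72 h post-infection, in Vero 766 cells. Compounds were tested at 11 concentrations; uninfected, vehicle-treated wells defined 100% inhibition.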
Structure (SMILES),Potency [1],Potency [2],Potency [3],Potency [4],Potency [5],Potency [6],Potency [7],Potency [8],Potency [9],outcome [10],Potency [11],Potency [12],Potency [13],Potency [14],Potency [15],Potency [16],Potency [17],Potency [18],Potency [19],Potency [20]
COc1cc(/C=C/C(=O)O)ccc1O,inactive,inactive,inactive,inactive,inactive,inactive,inactive,inactive,inactive,inactive,inactive,inactive,inactive,inactive,inactive,inactive,inactive,inactive,inactive,inactive
CS/C=C/C(N)=O,inactive,inactive,inactive,inactive,inactive,inactive,inactive,inactive,inactive,inactive,inactive,inactive,inactive,inactive,inactive,inactive,inactive,inactive,inactive,inactive
COc1ccc2cc(NC(=O)C3=NO[C@H]4[C@H](O)C=C[C@@H](Cl)[C@@]4(O)C3)c(=O)oc2c1OC,49.3 µM (active),inactive,inactive,inactive,inactive,inactive,inactive,9.35 µM (active),inactive,inactive,inactive,inactive,inactive,inactive,inactive,inactive,inactive,inactive,inactive,inactive
C[C@@]12C[C@@H](C[C@H]3C(=O)O[C@@H](c4ccoc4)[C@H](OC(=O)c4ccccc4)[C@@H]31)OC2=O,inactive,inactive,inactive,inactive,inactive,inactive,inactive,inactive,inactive,inactive,inactive,inactive,inactive,inactive,inactive,inactive,inactive,inactive,,inactive
CC1C(=O)C23CCC1C[C@@]21O[C@H]2C(C)(C)C=CC(=O)[C@@]23COC1=O (stereo partly drawn),inactive,inactive,inactive,inactive,inactive,inactive,inactive,inactive,inactive,inactive,inactive,inactive,inactive,inactive,inactive,inactive,inactive,inactive,inactive,inactive
CC(=O)O[C@H]1CC[C@@]2(C)C(CC[C@]3(C)C2CC=C2C4CC(C)(C)CC[C@]4(C)CC[C@]23C)C1(C)C (stereo partly drawn),inactive,inactive,inactive,inactive,inactive,inactive,inactive,inactive,inactive,inactive,inactive,inactive,inactive,inactive,inactive,inactive,inactive,inactive,inactive,inactive
OCc1ccc2ocnc2c1,inactive,inactive,inactive,inactive,inactive,inactive,inactive,inactive,inactive,inactive,inactive,inactive,inactive,inactive,inactive,inactive,inactive,inactive,inactive,inactive
C[C@@]12CCC[C@@](C)(C(=O)O)[C@H]1C[C@@H](O)[C@]13C[C@H]4C[C@H](O[C@@]4(C)C1)[C@@H]23,31.1 µM (active),inactive,inactive,inactive,inactive,inactive,inactive,inactive,inactive,inactive,inactive,inactive,inactive,inactive,inactive,inactive,inactive,inactive,inactive,inactive
O=Cc1ccc2n1C[C@@]1(C[C@H](O)[C@@H](CO)O1)OC2,inactive,inactive,inactive,inactive,inactive,inactive,inactive,inactive,inactive,inactive,inactive,inactive,inactive,inactive,inactive,inactive,inactive,inactive,inactive,inactive
C/C=C/C[C@@H](C)[C@@H](O)[C@H]1C(=O)N[C@@H](CC)C(=O)N(C)CC(=O)N(C)[C@@H](CC(C)C)C(=O)N[C@@H](C(C)C)C(=O)N(C)[C@@H](CC(C)C)C(=O)N[C@@H](C)C(=O)N[C@H](C)C(=O)N(C)[C@@H](CC(C)C)C(=O)N(C)[C@@H](CC(C)C)C(=O)N(C)[C@H](C(C)C)C(=O)N1C,inactive,,,,,,,,,,,,,,,,,,,
C=CC(=C)CC[C@]1(C)[C@H]2C[C@H](OC(=O)C(C)CC)C=C3[C@H](OC(C)=O)O[C@H](OC(C)=O)[C@@]32[C@H](OC)C[C@@H]1C (stereo partly drawn),32.1 µM (active),2.17 µM (active),3.43 µM (active),3.44 µM (active),2.73 µM (active),3.43 µM (active),4.33 µM (active),1.52 µM (active),5.45 µM (active),,9.59 µM (active),17.1 µM (active),,inactive,12.1 µM (active),4.81 µM (active),19.3 µM (active),7.03 µM (active),6.8 µM (active),6.76 µM (active)
CC1(C)CCC[C@]2(C)[C@@H]1CC[C@@]13C[C@@H](CC[C@H]12)C(C)(O)C3 (stereo partly drawn),44 µM (active),inactive,inactive,inactive,inactive,inactive,inactive,inactive,inactive,inactive,inactive,inactive,inactive,inactive,inactive,inactive,inactive,inactive,inactive,inactive
